About 5,100 (32%) of roughly 16,000 compounds were called active. Another 25% or so got no clear call; they are omitted. Calls follow the shape of the dose curve; as a rule, active = well fitted curve in the direction sought with a large enough effect; inconclusive = small, poorly fitted or top-dose-only effect, or effect the other way; inactive = no such curve, though single readings can be large or run the other way. This is one part of the list.
Target: Cytochrome P450 3A4 (Homo sapiens) (UniProt P08684)
Sequence (P08684 whole entry, looked up): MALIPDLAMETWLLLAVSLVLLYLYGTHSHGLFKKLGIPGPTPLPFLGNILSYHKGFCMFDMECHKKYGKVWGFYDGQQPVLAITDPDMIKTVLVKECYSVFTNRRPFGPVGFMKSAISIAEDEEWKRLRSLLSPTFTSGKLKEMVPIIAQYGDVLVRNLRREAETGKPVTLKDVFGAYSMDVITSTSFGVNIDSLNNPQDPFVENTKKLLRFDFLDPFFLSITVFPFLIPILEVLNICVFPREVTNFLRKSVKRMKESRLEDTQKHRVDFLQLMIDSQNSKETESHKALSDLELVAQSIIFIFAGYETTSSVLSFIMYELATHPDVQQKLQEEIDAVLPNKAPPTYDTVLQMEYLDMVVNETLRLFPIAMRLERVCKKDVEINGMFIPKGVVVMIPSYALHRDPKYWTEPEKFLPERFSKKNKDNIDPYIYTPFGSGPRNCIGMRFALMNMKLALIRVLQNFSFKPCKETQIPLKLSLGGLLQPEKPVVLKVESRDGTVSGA
Assay: Cytochrome panel assay with activity outcomes
Details: recombinant CYP, pro-luciferin dealkylation, luminescence, p450-cyp3a4; series mostly up to 57.1 µM
% is scaled to controls: 0 for no effect and ±100 for the full control effect.

AC50, active:
CC1CCN(c2ccc(S(=O)(=O)Nc3cc(C(=O)O)cc(C(=O)O)c3)cc2[N+](=O)[O-])CC1 5620 nM
Cc1ccc(-n2nnnc2Sc2nc([N+](=O)[O-])nn2C)cc1C 15800 nM
N#Cc1cccc(-c2nc(NCCN3CCOCC3)c3ccccc3n2)c1 12600 nM
Cc1ccc(NS(=O)(=O)c2ccc(OCC(=O)Nc3cccc([N+](=O)[O-])c3)c(C)c2)cc1 2000 nM
COC(=O)c1ccc(OCC2c3cc(OC)c(OC)cc3CCN2C(=O)C2CC2)cc1 (configuration not stated) 17800 nM
CC(NC(=O)CCSc1nc(-c2ccco2)cc(C(F)(F)F)n1)c1ccccc1 (configuration not stated) 20000 nM
CCc1ccc2c(c1)cc(CN(C(=S)Nc1cccc(C)c1)C1CC1)c1nnnn12 2240 nM
COc1cccc(-c2cncnc2NCc2cccnc2)c1 1260 nM
Cc1cccc(Cn2cnc3c(NS(C)(=O)=O)c(C)c(C)cc32)c1 2000 nM
O=C1[C@H]2[C@H]3[C@H](O)[C@H](O)C/C(=N/OC[C@@H](O)COCc4ccco4)[C@H]3CC[C@@H]2C(=O)N1Cc1ccc2c(c1)OCO2 3160 nM
C[C@@H](C(=O)Cc1ccc2ccccc2c1)[C@@H]1C[C@@]1(C)[C@@H](NP(=O)(c1ccccc1)c1ccccc1)c1ccccc1 1000 nM
COc1ccccc1-c1cncnc1NCc1ccccc1 251 nM
COC(=O)c1cc(NS(=O)(=O)c2ccc(N3CCCCC3)c([N+](=O)[O-])c2)cc(C(=O)OC)c1 2000 nM
c1cncc(CNc2ncncc2-c2cccnc2)c1 2000 nM
Cc1cc(C)cc(N2C(=O)CC(Sc3nnnn3-c3ccccc3)C2=O)c1 (configuration not stated) 2000 nM
CC(=O)N[C@H](c1ccccc1)[C@@]1(C)C[C@@H]1[C@@H](C)C(=O)Nc1ccc2ccccc2c1 7940 nM
CC(=O)N[C@@H](c1ccccc1)[C@]1(C)C[C@H]1[C@@H](C)C(=O)Nc1ccc2ccccc2c1 7940 nM
O=C1[C@H]2[C@H]3[C@H](O)[C@H](O)C/C(=N/OC[C@@H](O)COCc4ccco4)[C@@H]3CC[C@@H]2C(=O)N1Cc1ccc2c(c1)OCO2 3160 nM
COc1cccc(-c2cncnc2NCc2cccs2)c1 1580 nM
CCC(C(=O)NC(C)(C)C)N(C(=O)Cn1nnc(-c2cccs2)n1)c1cnc2ccccc2c1 (configuration not stated) 2000 nM
C[C@@H](C(=O)Nc1ccc2ccccc2c1)[C@@H]1C[C@@]1(C)[C@@H](N)c1ccccc1 7940 nM
COc1ccccc1-c1cncnc1NCc1cccnc1 501 nM
COC(=O)N[C@H](c1ccccc1)[C@@]1(C)C[C@@H]1[C@@H](C)C(=O)Nc1ccc2ccccc2c1 200 nM
COc1cccc(-c2cncnc2NCc2ccccc2)c1 316 nM
O=C(Nc1ccccc1)N1CCCC2(CCN(C(=O)c3csnn3)CC2)C1 15800 nM
COc1ccc(C(=O)/C=C2/c3ccccc3CC(C)(C)N2C)cc1 7080 nM
CC(NC(=O)CCSc1nc(-c2ccc3c(c2)OCO3)cc(C(F)(F)F)n1)c1ccccc1 (configuration not stated) 39.8 nM
c1ccc(CNc2ncncc2-c2cccnc2)cc1 1260 nM
COc1cccc(-c2cncnc2NCc2cccc(C)c2)c1 398 nM
CCCCCCN(CCCCCC)C(=O)Cc1c(-c2ccc(F)cc2)[nH]c2ccccc12 2510 nM
COc1cccc([C@H]2Oc3ccc(OC)cc3/C(=N\O[C@@H]3O[C@H](COC(C)=O)[C@H](OC(C)=O)[C@H](OC(C)=O)[C@H]3OC(C)=O)[C@@H]2O)c1 3160 nM
CCCCCCN(CCCCCC)C(=O)Cc1c(-c2ccc(Cl)cc2)[nH]c2ccc(Cl)cc12 12600 nM
COc1cccc(-c2nc(NCCN3CCOCC3)c3ccccc3n2)c1 12600 nM
CCCNC(=O)OC[C@@H]1O[C@H](CCO/N=C2\c3cc(OC)ccc3O[C@H](c3cccc(OC)c3)[C@H]2O)C=C[C@@H]1Oc1ccc(OC)cc1 5010 nM
COc1ccccc1-c1cncnc1NCc1cccc(C)c1 100 nM
O=C1[C@H]2[C@H]3[C@H](O)[C@H](O)C/C(=N/OC[C@@H](O)COCc4ccco4)[C@@H]3CC[C@@H]2C(=O)N1Cc1ccccc1 3160 nM
CS(=O)(=O)Nc1cccc(-c2nc(N3CCOCC3)c3ccccc3n2)c1 1580 nM
COc1ccc(O[C@H]2C=C[C@@H](c3ccccc3)O[C@H]2CO/N=C2/c3cc(OC)ccc3O[C@@H](c3cccc(OC)c3)[C@H]2O)cc1 3160 nM
c1cncc(-c2nc(NCCN3CCOCC3)c3ccccc3n2)c1 7940 nM
CCCc1ccc(C2C3=C(CC(C)(C)CC3=O)NC3=C2C(=O)c2ccccc23)cc1 (configuration not stated) 2820 nM

AC50, inactive:
O=C1CC[C@H](N2C(=O)c3ccccc3C2=O)C(=O)N1
N[C@H](C(=O)O)c1cccc(O)c1
CN1CCN(NC(=O)c2ccccc2F)CC1
CCCN(CCC)S(=O)(=O)c1ccc(C(=O)O)cc1
Nc1nc2c(ncn2COCCO)c(=O)[nH]1
Cc1ncc([N+](=O)[O-])n1CC(C)O (configuration not stated)
OC(CN1CCCCC1)CN1CCCCC1
CCCCc1nc(SCC(=O)Nc2ncccn2)n[nH]1
CC(C)NC(=O)N1CC2(CCN(C(=O)c3ccco3)CC2)C1
COc1cccc(C2=NOC(C(=O)NCCN3CCOCC3)C2)c1 (configuration not stated)
CCOc1cc(/C=N/NC(=O)CNc2cccc(C)c2)ccc1OC(=O)c1ccccc1
CC(=O)N(CC(O)CN(C(C)=O)c1c(I)c(C(=O)NC[C@@H](O)CO)c(I)c(C(=O)NC[C@@H](O)CO)c1I)c1c(I)c(C(=O)NC[C@@H](O)CO)c(I)c(C(=O)NC[C@@H](O)CO)c1I
Nn1c(SCC(=O)N2CCOCC2)nnc1-c1ccccc1Cl
Clc1cccc(C=NC=Nc2cccc(Cl)c2)c1
Cc1noc(C)c1-c1nccc(N2CCN(C)CC2)n1
O=c1c(-c2ccccc2)nc2cncnc2n1Cc1ccccc1Cl
CC(=O)N1CCC2(CCN(Cc3ccncc3)CC2)CC1
CC(=O)NCCNc1cc(-c2ccccc2CN(C)C)ncn1
Cc1ccc(Cn2cccc(NC(=O)NCc3ccccc3)c2=O)cc1
COc1ccc(C(=O)OC(C)CN2CCN(C)CC2)cc1OC (configuration not stated)
Cc1ccc(C(=O)O/N=C/c2c(Cl)n(C)c3ccccc23)cc1
O=C(CCC(=O)OCc1ccc(C(=O)Oc2ccccc2)cc1)Nc1cccc2ccccc12
COc1ccc(/C=N/N(C(C)=O)c2nc(-c3ccc(C)cc3)cs2)cc1
Cc1ccccc1-c1nc(NC2CCNCC2)c2ccccc2n1
Cc1ccc(OCC(=O)NNC(=O)CCc2ccccc2)cc1
CCCCN(C(=O)NC(=O)Nc1ccccc1OCC)S(C)(=O)=O
O=C(Nc1cccc(-c2nc3ncccc3o2)c1)c1sc2cc(Cl)ccc2c1Cl
CCCCOc1ccc(-c2nnn(CC(=O)c3c[nH]c4ccccc34)n2)cc1
O=C(O)c1cc(=O)cc(C(=O)O)[nH]1

activity, negative = inhibition, inactive:
Cc1ccc(-c2ccc(CCC(=O)O)n2CC2CCCO2)cc1 (configuration not stated) 18.1% [at 2.29 µM]
N/C(=N\O)c1cn([C@@H]2O[C@@H](CO)[C@H](O)[C@@H]2O)c2ncnc(NO)c12 -7.27% [at 11.4 µM]
CCOc1ccc(C(=O)Nc2ccccc2N2CCCC2)cc1 -11.9% [at 2.29 µM]
C[C@@H]1/C=C\CC(=O)OC[C@H]2O[C@@H](C=C[C@@H]2O)[C@H](C)/C=C\CC(=O)OC[C@H]2O[C@H]1C=C[C@@H]2O -21.3% [at 11.4 µM]
COCc1nnc(NC(=O)CSc2ccc(C)cc2)s1 -22.6% [at 11.4 µM]
O=C(O)/C=C\C(=O)Nc1cccc2c1-c1ccccc1C2=O -10.9% [at 11.4 µM]
Cc1c(C)c2c(C)[nH]nc2oc1=O 4.7% [at 11.4 µM]
CCCNC(=O)N1CCC(C(=O)c2ccc(F)cc2)CC1 -0.769% [at 2.29 µM]
CO/N=C\[C@@H](C)[C@H](OCc1ccccc1)C(C)C 12.5% [at 11.4 µM]
O=S(=O)(O)[C@@H](c1ccccc1)[C@@H](O)c1ccccc1 -6.22% [at 11.4 µM]
NCCSc1nc(-c2ccccc2)c(-c2ccccc2)o1 -23.1% [at 11.4 µM]
CC(=O)OC[C@H]1O[C@@H](ON=C(C)C)[C@H](OC(C)=O)[C@@H](OC(C)=O)[C@H]1OC(C)=O -17.9% [at 11.4 µM]
O=C(CCC(=O)Nc1ccccc1)NNC(=O)c1cccs1 9.11% [at 2.29 µM]
C[C@]12C=CC(=O)C=C1CC[C@@H]1[C@H]3C[C@@H](O)[C@](O)(C(=O)CO)[C@@]3(C)C[C@H](O)[C@]12F -2.5% [at 25.6 µM]
O=C(NCCO)c1ccc(Cl)cc1 -18% [at 11.4 µM]
COc1ccc(S(N)(=O)=O)cc1C(=O)NCCCN1CCN(c2ccc(C)cc2)CC1 1.35% [at 2.29 µM]
O=C(Nc1cccc2cccnc12)[C@@H]1[C@@H](C(=O)O)[C@H]2CC[C@@H]1O2 -18.7% [at 11.4 µM]
C/C(CCN1CCCc2nc(C)c(C)cc21)=N\OC[C@@H](O)[C@@H]1O[C@@H]2OC(C)(C)O[C@@H]2[C@H]1O -10.8% [at 11.4 µM]

Source: PubChem BioAssay AID1851 (National Center for Advancing Translational Sciences (NCATS), 2009)
